Data on six molecules can be found in PubChem BioAssay (NCATS).

The nature of assay [1]: AP1 Signaling Pathway (AID 357; active = well fitted curve in either direction with a large enough effect, not every such curve was filed as active;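 also: ME-180 reporter cells stimulated with EGF at its EC50 level; % is scaled to controls: 0 for no effect and ±100 for the full control effect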). The method in brief:
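AP-1-bla ME-180 cells, Opti-MEM + 0.5% dialyzed FBS, plated overnight 37 °C. Cpd titration + EC50 EGF, 5 h 37 °C. CCF4 2.5 h RT; ex 405, em 460/530 ratio → %activity, AC50.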

The target of assay [2] is Cytochrome P450 1A2 (Homo sapiens) (UniProt P05177). As to the kind of experiment: p450-cyp1a2 (AID 410; calls by dose curve; also: potency is read from the fitted curve at half-maximal effect;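 as to activity change, negative = inhibition: -100% = full effect of reference inhibitor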). The method in brief: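 Read-out is luminescence from luciferin produced by CYP1A2 demethylation of Luciferin-ME (100uM, at Km). Detection reagent stopped the 60 min NADPH-dependent reaction; signals were normalized to 57 uM furafylline.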
Sequence of Cytochrome P450 1A2 (Homo sapiens) (P05177 whole entry, looked up): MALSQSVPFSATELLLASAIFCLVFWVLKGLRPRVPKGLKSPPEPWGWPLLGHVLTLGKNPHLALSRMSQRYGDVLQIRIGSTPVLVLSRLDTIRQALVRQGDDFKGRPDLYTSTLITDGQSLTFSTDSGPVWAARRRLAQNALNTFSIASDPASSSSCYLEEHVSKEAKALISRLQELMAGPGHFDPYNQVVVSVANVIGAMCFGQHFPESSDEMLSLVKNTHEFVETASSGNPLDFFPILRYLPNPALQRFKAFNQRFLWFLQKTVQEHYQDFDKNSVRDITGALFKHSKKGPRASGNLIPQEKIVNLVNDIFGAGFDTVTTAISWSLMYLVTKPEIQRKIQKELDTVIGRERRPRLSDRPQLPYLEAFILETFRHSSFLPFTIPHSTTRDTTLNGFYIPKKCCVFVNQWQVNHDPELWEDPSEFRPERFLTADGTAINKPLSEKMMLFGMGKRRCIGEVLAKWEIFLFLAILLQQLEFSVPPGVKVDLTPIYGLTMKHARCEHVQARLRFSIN
Assay [3] can be described thus: NFAT Signaling Pathway (AID 444; active = well fitted curve in either direction with a large enough effect, not every such curve was filed as active;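 also: carbachol stimulus at about its EC50 of 1 µM final; % is scaled to controls: 0 for no effect and ±100 for the full control effect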). The note with it: Jurkat NFAT-bla M1, carbachol, beta-lactamase ratio, 5 h; at 17.2 µM (top of the series) unless noted. The method in brief: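 Read-out: CCF4 FRET ratio (460 nm/530 nm) after 1 h RT dye loading, used for %activity and AC50 from titration series. Cells: Jurkat NFAT-β-lactamase/M1 line, treated with compound plus 1 uM carbachol for 5 h, 37 °C.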

Assay [4] is described as follows: Stat Signaling Pathway (AID 446; active = well fitted curve in either direction with a large enough effect, not every such curve was filed as active;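 also: ME-180 cervical cancer cells given 40 pM IL-6 alongside compound; SIE-controlled beta-lactamase reporter measured as 460/530 nm FRET emission ratio; % is scaled to controls: 0 for no effect and ±100 for the full control effect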). The method in brief: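 Normalization used AC90 stimulation (300 pM IL-6) and AC90 inhibition (125 nM pan-JAK inhibitor at 40 pM IL-6). The underlying signal is SIE-driven beta-lactamase in ME-180 cells after 5 h IL-6 exposure with compound.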
Assay [5] concerns the target 3',5'-cyclic-AMP phosphodiesterase 4B (Homo sapiens) (UniProt Q07343). In words: qHTS Assay for Inhibitors of PDE-IV (AID 607; active = well fitted activation curve with a large enough effect in the main read-out, with a control signal flat, not every such curve was filed as active; also: % of control where 0% means no effect). An outline of the steps:
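HEK293 ACTOne cells with CNG channel (1000/well), endogenous PDE4; membrane potential dye, compounds up to 22.9 uM final. Fluorescence Ex 535/Em 590; RO 20-1724 (100 uM final) as reference.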
(In qHTS, concentration-response curves come from the screen itself.)

Assay [6] can be described thus: qHTS Assay for Lipid Storage Modulators (AID 1519; calls by dose curve). The note with it: Drosophila S3 cells, BODIPY lipid droplet/cell ratio, laser cytometry, cells loaded with oleic acid; for activity change, negative = inhibition: at 25.7 µM (top of the series). An outline of the steps:
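Cells seeded at 5,000 per well were treated with compounds over a concentration series and loaded with oleic acid (400 uM, as added). Lipid droplet fluorescence (488 nm excitation, 500-530 nm channel) was read by laser-scanning cytometry and normalized to 20 uM Triacsin C.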

Assay [7] has as its target Ubiquitin carboxyl-terminal hydrolase 1 (Homo sapiens) (UniProt O94782). As to the kind of experiment: Inhibitors of USP1/UAF1: Pilot qHTS (AID 504865).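 Also: rhodamine fluorescence freed from ubiquitin-rhodamine substrate followed over time; top concentration of the series differs between compounds; % is scaled to controls: 0 for no effect and ±100 for the full control effect; nearly all actives have a fitted effect of over 35% in size.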 The method in brief: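 Kinetic fluorescence assay: 1nM USP1/UAF1, 15 min compound preincubation, then 150nM Ub-Rho; 480/540 nm.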
Assay [8] has as its target Mitogen-activated protein kinase 10 (Mus musculus) (UniProt Q61831). In words: JNK3 AlphaScreen Assay (AID 530; active = well fitted curve in either direction with a large enough effect, not every such curve was filed as active;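 also: kinase came from lysate of stimulated human HepG2 cells; signal reports phosphorylation of biotinylated GST-cJun 1-79 at Ser73 with 10 µM ATP; % is scaled to controls: 0 for no effect and ±100 for the full control effect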). The method in brief:
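Kinase buffer: 20 mM Tris-HCl pH 7.6, 10 mM MgCl2, 1 mM DTT, 0.1 mM Na3VO4, 0.01% Tween-20; ATP 10 uM. Substrate biotin-GST-cJun(1-79), enzyme from activated HepG2 lysates. Detection by Ser73 phospho-antibody AlphaScreen.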
A general note: In Alpha technology, singlet oxygen from a donor bead excites a nearby acceptor bead.

Assay [9] in a line: S16 Schwann cell PMP22 intronic element firefly luciferase assay (AID 624032).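 Also: plate controls were DMSO for no effect and PTC124 positive control mean for full effect; nearly all actives have a fitted effect of over 30% in size.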 The method in brief: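 Luciferase reporter of PMP22 intronic-element expression in stably transfected S16 rat Schwann cells, read by ONE-Glo luminescence after 24 h compound exposure at 37 C. Activity scaled between DMSO (0%) and positive-control PTC124; concentration-effect curves quality-classified.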

A short description of assay [10]: qHTS profiling for inhibitors of Plasmodium falciparum proliferation (AID 504749). Also: potency is read from the fitted curve at half-maximal effect.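 As to activity, negative = inhibition: 0% = DMSO vehicle and full inhibition = artemisinin control.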 As to all read-outs here: nearly all actives have a fitted effect of over 60% in size. The note with it: P. falciparum in erythrocytes, SYBR Green DNA, 72 h; for activity, negative = inhibition: at 12.8 µM (top of the series). The method in brief: (§1)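 In a 72 h erythrocytic culture (37 C, humidified, 5% CO2) at 2.5% hematocrit and 0.3% starting parasitemia, compounds were tested; SYBR Green I in detergent lysis buffer stained parasite DNA overnight.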

Another assay relates to 3D7. Described as above. As to conditions: P. falciparum in erythrocytes, SYBR Green DNA, 72 h; series mostly up to 12.8 µM. An outline of the steps:
as §1

The next assay relates to AS120. The assay is described as above. The note with it: P. falciparum in erythrocytes, SYBR Green DNA, 72 h; series mostly up to 12.8 µM. The method in brief: as §1
For another assay, the system named is ATS189. The assay is described as above. The note with it: P. falciparum in erythrocytes, SYBR Green DNA, 72 h; series mostly up to 12.8 µM. The method in brief:
as §1

The subject of another assay is CP217. The description is as above. As to conditions: P. falciparum in erythrocytes, SYBR Green DNA, 72 h; series mostly up to 12.8 µM. The method in brief:
as §1

The subject of the next assay is CP247. Described as above. The note with it: P. falciparum in erythrocytes, SYBR Green DNA, 72 h; series mostly up to 12.8 µM. The method in brief: as §1
The test system of another assay is CP250. The description is as above. The note with it: P. falciparum in erythrocytes, SYBR Green DNA, 72 h; series mostly up to 12.8 µM. The method in brief:
as §1

Assay [11] in a line: S16 Schwann cell viability assay (CellTiter-Glo assay) (AID 624031).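 Also: native untransfected S16 rat Schwann cells; cellular ATP luminescence as a viability measure; plate controls were DMSO-treated cells for no effect and cell-free wells for full effect; nearly all actives have a fitted effect of over 70% in size.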 An outline of the steps: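 Concentration-effect curves come from CellTiter-Glo luminescence of S16 rat Schwann cells after 24 h compound exposure. Each reading was normalized to DMSO wells (0%) and wells without cells, and curves were ranked by r2 and response magnitude.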
The test system of a further assay is SC27B. As to the kind of experiment: qHTS profiling for inhibitors of Plasmodium falciparum proliferation (AID 504749). Also: nearly all actives have a fitted effect of over 60% in size. Also: potency is read from the fitted curve at half-maximal effect.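 As to activity, negative = inhibition: 0% = DMSO vehicle and full inhibition = artemisinin control.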 As to conditions: P. falciparum in erythrocytes, SYBR Green DNA, 72 h; series mostly up to 12.8 µM. An outline of the steps: as §1
The mark [12] stands for this setting: measured here: cell count channel max response.
Where [13] appears, read: measured here: lipid channel max response.

Inconclusive results are not listed. The source made the active and inactive calls. Unless noted, calls follow the shape of the dose curve; as a rule, active = well fitted curve in the direction sought with a large enough effect; inconclusive = small, poorly fitted or top-dose-only effect, or another doubt; inactive = no such curve, though single readings can be large; an effect the other way counts as inactive or inconclusive.

Sequence of Ubiquitin carboxyl-terminal hydrolase 1 (Homo sapiens) (O94782 whole entry, looked up): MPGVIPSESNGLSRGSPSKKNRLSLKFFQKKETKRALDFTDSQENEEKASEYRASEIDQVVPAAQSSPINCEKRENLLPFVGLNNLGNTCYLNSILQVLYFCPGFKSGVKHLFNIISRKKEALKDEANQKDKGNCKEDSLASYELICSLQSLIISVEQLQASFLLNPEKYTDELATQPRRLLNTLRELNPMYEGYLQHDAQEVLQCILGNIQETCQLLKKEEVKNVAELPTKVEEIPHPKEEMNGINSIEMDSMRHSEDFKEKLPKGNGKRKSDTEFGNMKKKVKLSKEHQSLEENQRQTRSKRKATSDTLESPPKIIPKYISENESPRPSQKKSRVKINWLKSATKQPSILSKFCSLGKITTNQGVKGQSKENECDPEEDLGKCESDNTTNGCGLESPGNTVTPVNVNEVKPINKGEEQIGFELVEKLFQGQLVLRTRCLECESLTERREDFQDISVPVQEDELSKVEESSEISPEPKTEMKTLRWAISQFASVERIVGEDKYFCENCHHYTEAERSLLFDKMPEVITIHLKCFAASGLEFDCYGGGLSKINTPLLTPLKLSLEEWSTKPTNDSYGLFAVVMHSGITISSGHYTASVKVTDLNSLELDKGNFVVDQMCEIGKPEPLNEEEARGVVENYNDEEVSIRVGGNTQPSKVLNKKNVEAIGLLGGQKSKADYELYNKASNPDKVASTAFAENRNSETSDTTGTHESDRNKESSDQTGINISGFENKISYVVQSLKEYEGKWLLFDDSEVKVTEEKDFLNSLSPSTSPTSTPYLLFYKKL
Sequence of 3',5'-cyclic-AMP phosphodiesterase 4B (Homo sapiens) (Q07343 whole entry, looked up): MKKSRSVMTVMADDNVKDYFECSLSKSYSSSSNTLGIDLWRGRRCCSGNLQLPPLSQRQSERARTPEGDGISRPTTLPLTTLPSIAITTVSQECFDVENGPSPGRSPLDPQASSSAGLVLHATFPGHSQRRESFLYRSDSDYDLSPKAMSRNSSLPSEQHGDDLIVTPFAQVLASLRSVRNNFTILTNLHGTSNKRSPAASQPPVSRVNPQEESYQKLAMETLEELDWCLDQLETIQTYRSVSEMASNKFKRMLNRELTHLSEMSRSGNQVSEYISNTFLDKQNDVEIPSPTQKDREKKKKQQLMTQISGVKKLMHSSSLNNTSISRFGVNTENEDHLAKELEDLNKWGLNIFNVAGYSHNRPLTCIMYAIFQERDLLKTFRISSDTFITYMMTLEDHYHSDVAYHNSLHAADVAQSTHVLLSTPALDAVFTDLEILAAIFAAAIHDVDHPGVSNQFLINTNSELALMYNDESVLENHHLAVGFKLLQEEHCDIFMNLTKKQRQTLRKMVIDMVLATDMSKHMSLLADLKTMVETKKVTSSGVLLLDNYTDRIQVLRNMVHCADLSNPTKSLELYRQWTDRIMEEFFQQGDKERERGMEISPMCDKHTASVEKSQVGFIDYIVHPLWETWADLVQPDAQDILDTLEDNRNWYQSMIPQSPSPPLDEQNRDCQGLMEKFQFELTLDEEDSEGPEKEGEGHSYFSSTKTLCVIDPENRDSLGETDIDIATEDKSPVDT

For the molecule `C[C@@H]1C[C@@H]2[C@H]3CCC4=CC(=O)C=C[C@]4(C)[C@]3(F)[C@@H](O)C[C@]2(C)[C@@]1(O)C(=O)CO`, the molecule was classed as inactive in assay [1], in assay [4] and in assay [5]. Moreover, the Potency entry in assay [2] and in assay [7] was “inactive” each time. For the same molecule, the figures for the activity change, negative = inhibition in assay [3] and in [6] were -9.85% (inactive) and -3.53% (inactive), respectively. The max response is 2.12% in assay [6] (setting [12]) and -8.18% in [6] (setting [13]).
As to `CCC[C@@H]1O[C@@H]2C[C@@H]3[C@H]4CCC5=CC(=O)C=C[C@@]5(C)[C@H]4[C@H](O)C[C@@]3(C)[C@@]2(C(=O)CO)O1`, the outcome in [1], in [4] and in assay [5] was inactive. For the same molecule, the Potency entry in assay [2], in assay [8], in assay [7] and in assay [9] was “inactive” each time. In addition, the activity change, negative = inhibition in assay [3] was -1.55% (inactive); in assay [6], -3% (inactive). Besides, the max response in assay [6] (setting [12]) was 4.44%; in [6] (setting [13]), -2.78%. Moreover, the Potency in [10] (parasite line A) is 11.2 µM (active); in [10] (parasite line B) it was 11.2 µM (active); in the assay with 3D7 it was 7.94 µM (active); with AS120, 11.2 µM (active); in the assay on ATS189 it was 7.08 µM (active); in the assay on CP217 it was 10 µM (active). Further, the Potency in the assay on CP247 was 8.91 µM (active); in the assay on CP250 it was 11.2 µM (active).
In the case of `CC(=O)N(C[C@@H](O)CO)c1c(I)c(C(=O)NC[C@@H](O)CO)c(I)c(C(=O)NC[C@@H](O)CO)c1I`, the molecule was called inactive in assay [1], in [4] and in [5]. Moreover, the Potency result in assay [2], in assay [8] and in [7] was “inactive” in each case. Further, the activity change, negative = inhibition in assay [3] is -8.29% (inactive); in [6] it was -2.6% (inactive). The figures for the max response in assay [6] (setting [12]) and in [6] (setting [13]) were -16.6% and -19.4%, respectively.
As for `O=C(/C=C\C=C/c1ccc2c(c1)OCO2)N1CCCCC1`, the call in assay [1] and in assay [4] was inactive. In addition, the Potency in assay [2] was 3.16 µM (active). Further, the figures for the activity change, negative = inhibition in assay [3] and in assay [6] were -3.46% (inactive) and 2% (inactive), respectively. In addition, the Potency entry in assay [8] was “inactive”. In addition, the figures for the max response in assay [6] (setting [12]) and in [6] (setting [13]) were -1.9% and 1.28%, respectively.
For `CN=C(NC#N)NCCSC[C@H]1N=CN=C1C`, the outcome in [1], in assay [4] and in assay [5] was inactive. Also, the Potency entry in [2], in assay [8] and in [7] was “inactive” throughout. Besides, the activity change, negative = inhibition in [3] is -3.43% (inactive); in assay [6] it was -0.0882% (inactive). Moreover, the max response in assay [6] (setting [12]) is -1.59%; in [6] (setting [13]), -1.32%.
As to `CC(=O)C[C@H](c1ccc([N+](=O)[O-])cc1)c1c(O)c2ccccc2oc1=O`, the outcome in assay [1], in [4], in [5] and in [11] was inactive. Also, the Potency entry (in assay [2]; in assay [8]; in assay [7]; in assay [9]; in the assay on 3D7; in the assay on AS120) was “inactive” in each case. The Potency result in the assay on ATS189, with CP217, in the assay on CP247, in the assay with CP250 and in the assay with SC27B was “inactive” throughout. For the same molecule, the activity change, negative = inhibition in assay [3] was -1.36% (inactive); in assay [6], 3.15% (inactive). Also, the max response is -11.4% in [6] (setting [12]) and -10.7% in [6] (setting [13]). The activity, negative = inhibition is 7.55% (inactive) in assay [10] (parasite line A) and 3.6% (inactive) in assay [10] (parasite line B).
